# Laboratory results as given in PubChem BioAssay AID1117291 (Broad Institute, 2014).
# Results with a measured potency or affinity are listed apart. Results filed as inconclusive are left out. A number with no mark means an inactive call.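 Rule for the calls: active = compound whose fitted half-maximal potency lies at or below double its highest tested dose in every test; inconclusive = tests disagree, or a flat partial loss, or a poor fit; inactive = every test inactive.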
# Assay: HepG2 cell cytotoxicity, dose response, cytotoxicity control, CellTiter-Glo luminescence, dry powder, set 20 (AID 1117291)
# Details: HepG2 viability, CellTiter-Glo ATP luminescence, 72 h; series mostly up to 26 µM; activity change, negative = cytotoxicity: at the top concentration
row,Structure (SMILES),"activity change, negative = cytotoxicity [%]"
1,O=S(=O)(Nc1cc(C(F)(F)F)ccc1N1CCCCC1)c1ccc(Br)cc1,-18
2,CC(=O)N1CCN(C(=O)C2(NC(=O)NC(C)(C)C)CCCCC2)CC1,-12.5
3,COc1ccc(C(=O)Nc2cc(F)ccc2N2CCCCC2)cc1S(=O)(=O)O,-9.22
4,COc1ccc(C(=O)Nc2cc(C(F)(F)F)ccc2N2CCCCC2)cc1S(=O)(=O)O,-13.2
5,COc1ccc(C2=NN(c3ccc(C(=O)O)cc3)C(c3ccc(OC)c(OC)c3)C2)cc1 (stereo unspecified),-15.3
6,O=S(=O)(Nc1cc(C(F)(F)F)ccc1N1CCCCC1)c1ccc(-c2ccccc2)cc1,-11.2
